In the OligoGym collection one finds sensor-assay potency score (higher = more potent) data, which are given here for 39 sequences.
Also: reference of the scale not given here.

One assay has as its target GRIA1. Briefly: pooled miR-30 sensor sort-seq; sequence = guide strand. As to conditions: shRNA.
For the sequence AAATCTATAACTTCTTCCCGGA, the sensor-assay potency score (higher = more potent) was determined as 0.0312.

TATAACTTCTTCCCGGACCAAA returned a sensor-assay potency score (higher = more potent) of -1.38. Still for that read-out and setting: then TTTCTGTCTGCTTCGCTAGGTC, with -0.0532; and TTATCGTACCACCATTTGCTTT, with -1.73. On the same count and under the same terms, next, TTCTCTAGCTTTATAATCTGGC: -0.406; TCCATCACTGACAATCTCCAGA: -1.21; TTTCTCATTAAACTGCACGTTT: -0.314. In the case of TTGTCTTGTCCTTACTTCCGGA, the sensor-assay potency score (higher = more potent) was -0.41.

TATCGTACCACCATTTGCTTTT showed a sensor-assay potency score (higher = more potent) of -0.245.

TTTGTTTAAGTCAATGTCCATG displayed a sensor-assay potency score (higher = more potent) of -1.06. The same measure, in the same setting: then TTGACTGCTGTCACCTGCCAGT, with -0.603. As for TAAACCTTCAAATCGCACCTGC, the sensor-assay potency score (higher = more potent) turned out to be 0.232.

For another assay, the target named is GRIK2. Described as above. As to conditions: shRNA.
In turn, TACACTGCAAGGAACTGACTGT showed a sensor-assay potency score (higher = more potent) of 0.034.

Regarding TTCTTCATTACTTTTGACCAGC, the sensor-assay potency score (higher = more potent) is -0.437.

TACTGCTCCATATTCTATCTTG had a sensor-assay potency score (higher = more potent) of -0.199.

As to TCGAACATAGGTAATAGCCAGT, the sensor-assay potency score (higher = more potent) is -0.567. On the same count and under the same terms, next, TTGACCAGCACTGACTGCCTTC: -0.29. TTAATTAGACTCATAAAGCGGG: the sensor-assay potency score (higher = more potent) came to 0.186. Same read-out and setting: next, TTTGTTGTCTGACACCTGGTGC: 0.0104; TTTATGTCGATTACACTGCAAG: -0.937; TTGTCCATTGGCATCATCCTGG: -0.234. The same measure, in the same setting: next, TTTGTTTAGCTAAATCATCAGC: -0.527. Same read-out and setting: next, TTGAGTCGAAGATTATACCTTG: 0.358. Consider TAGAGCAGCATCAGTCGTCATA, for which the sensor-assay potency score (higher = more potent) was -0.889.

The target of another assay is GRIPAP1. The assay is described as above. As to conditions: shRNA.
For the sequence TTCCATTGCTAGCTCATCCAGC, the sensor-assay potency score (higher = more potent) is -0.174.

Regarding TTGAAGTTCTTCCACTGTCTGC, the sensor-assay potency score (higher = more potent) is -0.043. The same measure, in the same setting: then TTCTTTTTCAGTTTCTCGGAGA, with -0.31; and TTCTTGAAGTTGTTCCAGCAGT, with -0.658. The same measure, in the same setting: then TTTCTTTTTCAGTTTCTCGGAG, with -0.138; and TTGTGATCAGCTTCCTTCCGTT, with -0.347; and TTTGTGATCAGCTTCCTTCCGT, with 0.395. Same read-out and setting: next, TATTTCTTGAAGTTGTTCCAGC: -0.115; TTCCTGTGCATCTGCACTCTGG: -1.21. On to TTTGCTGAACTCCTTATCCAAG, for which the sensor-assay potency score (higher = more potent) was -1.41.

In turn, TTCCTTGCTGAACTCGGCCATT showed a sensor-assay potency score (higher = more potent) of -1.52. On the same count and under the same terms, next, TTGCTGGTTCTCTTGCTCCAGC: -0.982.

The target in a further assay is GRK1. The assay is described as above. As to conditions: shRNA.
As for TTGTTCTCCACCTTCTCTCCAC, the sensor-assay potency score (higher = more potent) is -0.0458. The same measure, in the same setting: next, TTGCCGGTCGCCTTCATCTGGC: -1.21; TTGTCCAGCAGCACGTTCTCGG: -0.903.
